The panel holds about 83,000 compounds, 20% with a hit somewhere; the sample as a whole holds those more often.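 Step 1: grow cells in 96-well plates. Step 2: add test compound at a single concentration. Step 3: incubate 48 h. Step 4: record percent growth.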 Unmarked numbers belong to inactive results. Calls of active or inactive are those of the source. How the source made its calls: active means growth percent below 10; inactive means the rest.
Assays:
Assay in all cases: NCI-60 one-dose screen, 48 h (100 = growth as untreated, 0 = no growth, -100 = all killed)
Conditions in all cases: 10 µM unless noted
SR leukemia = test system: SR leukemia
RPMI-8226 leukemia = test system: RPMI-8226 leukemia
OVCAR-8 ovarian = test system: OVCAR-8 ovarian
OVCAR-5 ovarian = test system: OVCAR-5 ovarian
OVCAR-4 ovarian = test system: OVCAR-4 ovarian
SK-OV-3 ovarian = test system: SK-OV-3 ovarian
IGROV1 ovarian = test system: IGROV1 ovarian
OVCAR-3 ovarian = test system: OVCAR-3 ovarian
HS 578T breast = test system: HS 578T breast
NCI/ADR-RES ovarian = test system: NCI/ADR-RES ovarian

Row | Structure (SMILES) | growth (SR leukemia) | growth (RPMI-8226 leukemia) | growth (OVCAR-8 ovarian) | growth (OVCAR-5 ovarian) | growth (OVCAR-4 ovarian) | growth (SK-OV-3 ovarian) | growth (IGROV1 ovarian) | growth (OVCAR-3 ovarian) | growth (HS 578T breast) | growth (NCI/ADR-RES ovarian)
1 | COc1cc(OC)c(NC(=O)c2cc3ccccc3cc2O)cc1Cl | 82.6% | 7.51% (active) | 41.5% | 89% | 41.4% | 71.6% | 1.6% (active) | 2.27% (active) | 31.1% | 14.1%
2 | CC(C)(Sc1cc(C(C)(C)C)c(O)c(C(C)(C)C)c1)Sc1cc(C(C)(C)C)c(OC(=O)CCCC(=O)O)c(C(C)(C)C)c1 | 28.1% | 37.2% | 56.7% | 100% | 67.9% | 91.6% | 57.4% | 44.2% | 80.1% | 78.7%
3 | COc1ccc(/C=C/C(=O)c2cc3c(N)c(C(=O)Nc4cccc5ccccc45)sc3nc2C)cc1 | 44.1% | 33.4% | 81% | 103% | 88.7% | 87.7% | 70.4% | 22% | 47.6% | 58.8%
4 | NC(=O)c1cc(I)ccc1NC(=O)/C=C/c1ccccc1 | 1.87% (active) | -5.89% (active) | 31% | 42.4% | 44.6% | 69.8% | -52.7% (active) | -63.3% (active) | -12.8% (active) | -37.1% (active)
5 | Cc1c(-c2ccc(O)cc2)n(Cc2ccc(OCCN3CCCCCC3)cc2)c2ccc(O)cc12 | 1.53% (active) | 57.5% | 84.7% | 87.9% | 78.1% | 81.3% | 85.7% | 85.1% | 68.4% | 85.7%
6 | Cn1ccnc1C(=O)/C=C/c1ccc(C(=O)Nc2ccc(Cl)cc2)cc1 | -8.67% (active) | -8.46% (active) | 14.3% | 12.6% | 18.1% | 42.2% | -22.4% (active) | -12.8% (active) | 18.4% | 5.79% (active)
7 | CSc1nnc(-c2cc3c([nH]c4ccccc43)c(-c3cccc(O)c3)n2)n1-c1ccccc1 | 21.7% | 16.2% | 47.1% | 58.7% | 43.7% | 47.4% | 49.9% | -0.418% (active) | 25.1% | 56.6%
8 | CCOC(=O)c1c(C(=O)c2cn(C)c3ccc(Br)cc23)c(-c2cn(C)c3ccc(Br)cc23)n(NC(=O)OC(C)(C)C)c1C | 89.1% [100 µM] | 69.2% [100 µM] | 71.8% [100 µM] | 92.3% [100 µM] | 105% [100 µM] | 54.8% [100 µM] | 70.7% [100 µM] | 88.5% [100 µM] | 46.8% [100 µM] | 85.4% [100 µM]
9 | O=C(CN1CCOCC1)Nc1nc(-c2cc3ccccc3oc2=O)cs1 | 102% | 104% | 99.4% | 95.5% | 102% | 116% | 87.9% | 105% | 92.8% | 103%
10 | CN1CCc2nc3sc(C(N)=O)c(N)c3c(-c3cccs3)c2C1 | 22.8% | 75.7% | 22.2% | 15.1% | 64.5% | 57.4% | 26.2% | -32.5% (active) | 32.4% | 40.6%
11 | c1ccc(Cn2cc3c(c2)-c2oncc2CC3)cc1 | 39.3% | 8.25% (active) | 36.4% | 25.1% | 64.1% | 13.5% | 34.9% | -23.8% (active) | 1.9% (active) | 0.523% (active)
12 | NNc1nc(-c2cccnc2)nc2c1sc(=S)n2-c1ccccc1 | 88.3% | 106% | 92.8% | 102% | 100% | – | 97.9% | 93.1% | 112% | 102%
13 | O=S(=O)(Nc1ccc(Cl)c(C(F)(F)F)c1)c1ccc(-c2cnc(C3CC3)o2)cc1 | 3.51% (active) | 8.83% (active) | 5.21% (active) | 19.2% | 25.7% | – | 24.3% | 9.38% (active) | -1.41% (active) | 2.96% (active)
14 | CCN1C(=O)N(CC)C2C1NN=c1s/c(=C\c3ccccc3F)c(=O)n12 (stereo unspecified) | 8.64% (active) | 21.4% | -1.12% (active) | 27.5% | 41.4% | – | 15.2% | 0.255% (active) | 13.2% | 6.01% (active)
15 | O=C(CN1C(=O)S/C(=C\c2ccccc2)C1=O)Nc1ncc(Cc2ccccc2Cl)s1 | 113% | 103% | 93.3% | 103% | 89.6% | – | 94.6% | 109% | 102% | 96.2%
16 | C=CCSc1nnc(NC(=O)CCl)s1 | 88.4% | 73% | 92.5% | 120% | 73.2% | – | 81.6% | 94.8% | 93.7% | 93%
17 | Nc1nc(-c2ccc(Cl)cc2)nc2c1sc(=S)n2-c1ccccc1 | -17.8% (active) | 45.5% | 32.4% | 62.6% | -20.1% (active) | – | 44.9% | 40.2% | 19.9% | 43.8%
18 | Cc1cc(C(=O)O)c(C)n1-c1cccc(C(=O)O)c1 | 62.6% | 107% | 73.4% | 66.4% | 91.4% | – | 56.9% | 121% | 92.5% | 72.1%
19 | N#Cc1c(-c2ccc(Cl)cc2)c(C#N)c2c(C#N)c(N)nn2c1N | 69.5% | 73.9% | 88% | 86.9% | 82.4% | – | 74.1% | 93.8% | 79.4% | 96.3%
20 | O=C(Nc1cccc(Cl)c1)Nc1cccc(Cn2c(=O)[nH]c3ccc(Oc4ncccn4)cc3c2=O)c1 | 21.4% | 25.3% | 37.4% | 81.7% | 13.3% | – | 62% | 33.5% | 51.8% | 95.5%
21 | O=S(=O)(Nc1cc(F)cc(Cl)c1)c1ccc(-c2cnc(C3CC3)o2)cc1 | 25.4% | 28.9% | 39.8% | 50.8% | 52.5% | 44.2% | 30% | 10.2% | -3.79% (active) | 21.9%
22 | COc1cc(C2c3cc(OC(C)=O)c(OC)cc3CC3C(=O)OCC32)ccc1OC(C)=O (stereo unspecified) | 108% | 93.1% | 111% | 93.9% | 99.2% | 111% | 111% | 121% | 123% | 106%
23 | C=C1C(=O)O[C@H]2[C@H]1CC/C(COC(=O)C(=O)c1cn(C)c3ccc(Cl)cc13)=C\CC[C@@]1(C)O[C@@H]21 | 2.71% (active) | -33.7% (active) | -23.9% (active) | -47.6% (active) | -61.2% (active) | – | -72.1% (active) | -86.3% (active) | -16.9% (active) | -3.58% (active)
24 | CCNCCNc1cc(C2CCCCC2)c(C#N)c2nc3ccccc3n12 | -10.4% (active) | -13.9% (active) | 26.2% | 18.2% | 28.3% | – | 7.32% (active) | -67.9% (active) | -5.65% (active) | 35.5%
25 | COc1cccc(CNc2ccc3ncnc(Nc4ccc(F)c(Cl)c4)c3c2)c1 | 50.5% | 68.3% | 59.3% | 72.2% | 60.6% | 42.6% | 36.8% | 53.8% | 87.4% | 54.7%
26 | COC(=O)/C=C1/SC(=Nc2ccc(C(F)(F)F)cc2)N(CCc2c[nH]c3ccc(O)cc23)C1=O | -35.5% (active) | -50.3% (active) | 13.9% | -25.9% (active) | -45.6% (active) | – | -54.2% (active) | -31.1% (active) | 7.87% (active) | 21%
27 | Cc1nc2sc(C(=O)Nc3ccc(Br)cc3)c(N)c2cc1C(O)c1ccccc1 (stereo unspecified) | 14.9% | 55.4% | 75.2% | 92% | 59.3% | – | 75.1% | 73.9% | 74.1% | 59.7%
28 | O=C(CN1CCCCC1)Nc1nc(-c2cc3ccccc3oc2=O)cs1 | 89.5% | 106% | 98.3% | 104% | 95.3% | – | 92.9% | 111% | 93.3% | 101%

— PubChem BioAssay (NCI)
